This is a sample that favours compounds with a hit; in the whole collection about 3.5% have one here.
FBW7 act = human FBW7 E3 ligase activation, primary screen | 650,000 tested, 0.13% active | AlphaScreen FBW7–phospho-cyclin E peptide binding, activator screen | normalized activity (activation), % at 26.1 µM | Q969H0; in the data active = normalized activity above about 1.9%;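 also: purified mutant Fbw7 with reduced substrate affinity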
Target sequence (Q969H0 whole entry, looked up): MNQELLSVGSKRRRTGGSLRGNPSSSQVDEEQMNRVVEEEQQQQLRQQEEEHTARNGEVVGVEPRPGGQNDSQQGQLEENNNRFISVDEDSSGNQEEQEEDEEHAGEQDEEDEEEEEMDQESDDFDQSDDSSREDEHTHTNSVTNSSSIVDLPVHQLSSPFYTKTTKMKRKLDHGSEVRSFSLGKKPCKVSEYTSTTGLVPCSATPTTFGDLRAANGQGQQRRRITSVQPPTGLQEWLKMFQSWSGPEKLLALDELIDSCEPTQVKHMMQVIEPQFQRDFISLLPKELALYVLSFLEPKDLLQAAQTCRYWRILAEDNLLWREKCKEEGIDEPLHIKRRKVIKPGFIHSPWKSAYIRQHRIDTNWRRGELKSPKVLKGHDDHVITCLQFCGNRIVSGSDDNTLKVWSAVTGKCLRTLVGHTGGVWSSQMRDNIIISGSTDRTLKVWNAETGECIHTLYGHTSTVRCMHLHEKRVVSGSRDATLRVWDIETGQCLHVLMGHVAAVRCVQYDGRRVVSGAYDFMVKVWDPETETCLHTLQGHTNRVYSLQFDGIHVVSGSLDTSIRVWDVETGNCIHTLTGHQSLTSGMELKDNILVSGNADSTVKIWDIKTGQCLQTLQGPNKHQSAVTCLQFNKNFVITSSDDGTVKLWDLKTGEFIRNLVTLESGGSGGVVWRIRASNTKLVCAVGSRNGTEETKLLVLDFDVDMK
GPR151 ag = activates the human receptor GPR151; Q8TDV0; PathHunter beta-arrestin GPR151 cells, luminescence; activation, % at 11.2 µM; 650,000 tested, 1% active; AID 1508602; in the data active = activation above about 4.9%;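 also: 0% = median of compound wells and 100% = cells with positive control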
MITF primary = inhibitors of human MITF | O75030 | AlphaScreen MITF homodimerization, bead proximity signal | inhibition, % at 2.6 µM | 650,000 tested, 0.91% active | AID 1259374; in the data active = inhibition above about 50%;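 also: 0% = vehicle wells with protein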
TEAD-YAP inh = TEAD-YAP interaction inhibition | HEK-TIYL cells, TEAD-Gal4/YAP UAS-luciferase luminescence | inhibition, % at 9.12 µM | 640,000 tested, 1.4% active; in the data active = inhibition above about 32%;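 also: 0% = median of test compound wells and 100% = reference inhibitor wells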
MITF confirm = confirmation of human MITF inhibitors; shares compounds with MITF primary; AlphaScreen MITF homodimerization, biotin/His-MITF beads; inhibition, % at 2.6 µM; 4,700 tested, 16% active; AID 1259372;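 active = inhibition above a cutoff derived from the DMSO control wells, cut at about 28% in these data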;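 also: 0% = MITF dimer wells with DMSO only; inhibitors lower the bead chemiluminescence by keeping MITF from dimerizing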
AS interf DR = AlphaScreen optical interference, dose response counter-screen | shares compounds with MITF primary | AlphaScreen optical interference counterscreen, cell-free | AID 1259373 | 480 tested, 6% active | IC50, µM; call rule not given here
AlphaScreen intf2 = counter-screen: compounds optically interfering with AlphaScreen; shares compounds with MITF primary; LysRS AlphaScreen counterscreen, signal interference, triplicate; inhibition, % at 2.6 µM; 4,700 tested, 7.6% active; AID 1259376;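 active = inhibition above a cutoff derived from the DMSO control wells, cut at about 30% in these data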
* marks the source's active call; other numbers are inactive results; · = not tested or not shown.

SMILES | FBW7 act | GPR151 ag | MITF primary | TEAD-YAP inh | MITF confirm | AlphaScreen intf2 | others
Cc1ccc(S(=O)(=O)N2CCN(Cc3cccc4ccccc34)CC2)cc1 | 0 | -2 | 44 | -4 | · | ·
CCOc1ccccc1N(C)C(=O)Cc1c(C(=O)O)[nH]c2ccccc12 | 0 | 1 | -4 | 9 | · | ·
COc1ccc(CN2CCN(Cc3ccccc3[N+](=O)[O-])CC2)cc1OC | 0 | 0 | 67* | -5 | -3 | -6
Cc1cnc(Nc2ccncn2)nc1NCCc1ccc(O)cc1 | 0 | 1 | 20 | 5 | · | ·
Cc1nc2c(c(N3CCCCCC3)n1)CN(CCS(=O)(=O)c1ccccc1)CC2 | 0 | 0 | -10 | 8 | · | ·
CN1C(=O)[C@H]2CN(C(=O)NC3CCCCC3)CCN2C(=O)[C@@H]1Cc1ccccc1 | 0 | 1 | 74* | 1 | 69* | -11 | AS interf DR=>6.5
COc1cc(OC)cc(C(=O)N2CCN(Cc3ccncc3)CC2)c1 | 0 | 1 | 84* | 9 | 4 | 4
O=C(CN1CCC(c2cccnc2)CC1)Nc1nccs1 | 0 | 2 | 6 | -2 | · | ·
CC(Oc1ccc2c(c1)OCO2)C(=O)NNC(=O)Nc1cccc(Cl)c1Cl (stereo not given) | 0 | 0 | -18 | 5 | · | ·
Cc1occc1C(=O)NCc1ccco1 | 0 | -1 | 41 | -3 | · | ·
CC(NC(=O)Cc1ccccc1Cl)c1ccc(F)cc1 (stereo not given) | 0 | -1 | 58* | -4 | 5 | 7
COc1ccc2[nH]c(=O)c(=O)[nH]c2c1 | 0 | 1 | 35 | 12 | · | ·
CCCS(=O)(=O)Nc1cccc(S(=O)(=O)N(C)C)c1 | 0 | -1 | 6 | 4 | · | ·
OCCN(CCO)c1ncnc2sc3c(c12)CCCC3 | 0 | 0 | 68* | -1 | 8 | 15
CC(NC(=O)c1cncc(Br)c1)C1CC2CCC1C2 (stereo not given) | 0 | 2 | 3 | 6 | · | ·
O=C(OC1CCCC1=O)c1ccc(S(=O)(=O)N2CCCCC2)cc1 (stereo not given) | 0 | -1 | 74* | -7 | 65* | 2 | AS interf DR=>6.6
CCOc1ccc(CN2CCN(Cc3cc(OC)c(O)c(OC)c3)CC2)cc1 | 0 | 3 | 56* | -14 | 2 | 8
O=[N+]([O-])c1cccc(P(=O)(c2cccc([N+](=O)[O-])c2)N2CCOCC2)c1 | 0 | 0 | 51* | -4 | -6 | -5
O=C(CSc1nnc(NC(=O)c2cccs2)s1)Nc1cc(C(F)(F)F)ccc1Cl | 0 | 0 | -9 | -7 | · | ·
O=C(c1cccc(F)c1)N1CCN(CC2CC3C=CC2C3)CC1 (stereo not given) | 0 | 0 | 58* | -6 | -23 | 4
C[C@@H](OCc1ccccc1)[C@@H]1NC(=O)[C@H]2CN(C(=O)NC3CCCCC3)CCN2C1=O | -1 | 3 | 80* | -1 | 73* | -7 | AS interf DR=>6.5
CC(=O)N1c2ccc(S(=O)(=O)N3CCCC3C(=O)Nc3cccc(C)n3)cc2CC1C (stereo not given) | 0 | 1 | 6 | 7 | · | ·
O=S(=O)(c1ccc2ccccc2c1)N1CCN(Cc2ccncc2)CC1 | 0 | 1 | 79* | 1 | 11 | 0
COc1ccc(N2C(=O)c3ccccc3NC2c2cccc([N+](=O)[O-])c2)cc1 (stereo not given) | 1 | -1 | 17 | -23 | · | ·
O=C(NC1CCCCC1)N1CCN2C(=O)[C@@H]3C[C@@H](O)CN3C(=O)[C@H]2C1 | 0 | 0 | 80* | 5 | 73* | -9 | AS interf DR=>6.5
SMILES | FBW7 act | GPR151 ag | MITF primary | TEAD-YAP inh | MITF confirm | AlphaScreen intf2 | others
Cc1noc(C2CN(C(=O)c3ccc(-n4cccc4)cc3)C2)n1 | 0 | 0 | 55* | 3 | 53* | 9 | AS interf DR=>6.5
CCN(C(=O)CN1CCN(C)CC1)c1cccc2ccccc12 | 0 | 0 | 85* | 2 | -4 | -4
COc1cc(OC)c(OC)cc1CN1CCN(Cc2cccc(Cl)c2)CC1 | 1 | -1 | 82* | -1 | 14 | 19
COc1ccc(-n2c(SCC(=O)NCc3cccs3)nnc2-c2cccnc2)cc1 | 0 | 0 | 5 | 2 | · | ·
Cc1ccc(C(=O)Nc2cccc(Cl)c2)cc1S(=O)(=O)N1CCCCC1 | 0 | 1 | 14 | -35 | · | ·
O=c1/c(=C\c2cn(Cc3ccccc3)c3ccccc23)sc2nc3ccccc3n12 | 0 | -2 | 12 | 4 | · | ·
CC(C(=O)O)N1C(=O)/C(=C/c2ccc(Br)cc2)SC1=S (stereo not given) | 0 | -2 | 18 | 0 | · | ·
CCOC(=O)c1cccc2c1S(=O)(=O)CCC2=O | 0 | -1 | 6 | 12 | · | ·
CC(C)Cc1nc(SCCN2CCCC2)c2c(=O)n(C)c(=O)n(C)c2n1 | 0 | 1 | 3 | 0 | · | ·
Cc1cc(NC(=O)c2ccccc2)sc1C | 0 | -8 | -5 | -37 | · | ·
O=C1N[C@@H](Cc2ccccc2)C(=O)N2CCN(C(=O)NCc3ccccc3)C[C@H]12 | 0 | 0 | 77* | 8 | 74* | -7 | AS interf DR=>6.5
CCC(C)C(=O)NCc1nnc2n1CCN(C/C=C/c1ccco1)CC2 (stereo not given) | 0 | 1 | 60* | 7 | 77* | -8 | AS interf DR=>6.5
COCCSc1nnc(-c2cnccn2)n1C | 0 | 0 | 75* | 4 | 9 | 20
Cc1ccc(Nc2nc(N3CCCC3)nc(N3CCCC3)n2)cc1 | 0 | -1 | 8 | 5 | · | ·
COC(=O)c1cc(CNCC(c2ccco2)N2CCCCC2)oc1C (stereo not given) | 0 | 0 | 76* | -4 | 11 | 16
CCn1c(=O)cc(OCC(=O)NCCN2CCOCC2)c2ccccc21 | 0 | 1 | -4 | 0 | · | ·
CCOc1cc(/C=C(\C#N)C(=O)Nc2ccc(Cl)cc2[N+](=O)[O-])ccc1OC(C)=O | 0 | 0 | -1 | -1 | · | ·
Cc1ccc(NC(=O)C2(N(Cc3ccccc3)C(=O)Cc3nc(N)n[nH]3)CCCCC2)cc1 | 0 | 1 | 58* | 9 | 100* | 100*
CCN1CCN(CCOCCOc2ccccc2Br)CC1 | 0 | 1 | 56* | 4 | 13 | 15
CS(=O)(=O)N1CCN(Cc2cccc([N+](=O)[O-])c2)CC1 | 0 | -1 | 72* | 4 | 7 | 17
CC(NC(=O)c1cc([N+](=O)[O-])ccc1N1CCOCC1)C12CC3CC(CC(C3)C1)C2 (stereo not given) | 0 | 1 | 15 | -4 | · | ·
CCOC(=O)C1=C(C)NC(=O)NC1c1cc(OCC)ccc1Br (stereo not given) | 0 | -1 | 0 | -12 | · | ·
Cc1nnc(NC(=O)CCN2C(=O)C3C4C=CC(C4)C3C2=O)nc1C (stereo not given) | 0 | 0 | 0 | 6 | · | ·
CCCCCCC(=O)Oc1ccc(-c2cnc3ccccc3n2)cc1 | 0 | -1 | -1 | -4 | · | ·
CCc1nnc(NC(=O)Nc2cccc(C)c2)s1 | 0 | 0 | 8 | -31 | · | ·

Bioassay records: PubChem BioAssay, The Scripps Research Institute Molecular Screening Center
